Measured values: PubChem BioAssay (EPA / NIEHS)
Inconclusive results are not listed. The source made the active and inactive calls. Rule for the calls, unless noted: active = hit-call score of the fitted dose curve at least 0.9, where 1 is the maximum; inactive = score below 0.9.

Experiments:
[1] = target: Thyroid hormone receptor alpha (Rattus norvegicus) + Thyroid hormone receptor beta (Rattus norvegicus) (UniProt P18113+P63059); experiment: TOX21_TR_LUC_GH3_Antagonist_Followup: Tox21 GH3 Thyroid Hormone Receptor Antagonism Luciferase Follow-Up Assay (AID 2283942; active = hit-call score of the fitted dose curve at least 0.9, where 1 is the maximum)
Method in brief: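 Luminescence read-out (ONE-Glo, 30 min at room temperature) in GH3 reporter cells challenged with 1.0 nM T3 final. Compounds ran at 92 uM to 5nM over 15 concentrations for 24 h; DMSO served as negative control and baseline.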

THRA (gene 7067) = THRA (gene 7067) (UniProt P10827); experiment: TOX21_TRA_COA_Antagonist_Followup_ratio: Tox21 Thyroid Hormone Receptor alpha Antagonism through Coactivator Recruitment Follow-Up Assay, Ratio (AID 2283953; active = hit-call score of the fitted dose curve at least 0.9, where 1 is the maximum)
Method in brief: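 We measured antagonism of T3-type coactivator recruitment using a TR-FRET ratio (emission 520 and 495 nm) between a Tb-labelled anti-GST antibody on TRα LBD (2.5 nM) and SRC-2 peptide (200 nM). Activity was scaled between DMSO and T3 wells.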

THRB (gene 7068) [2] = target: THRB (gene 7068) (UniProt P10828); experiment: TOX21_TRB_BLA_Antagonist_Followup_ratio: Tox21 Thyroid Hormone Receptor beta Antagonism Beta-lactamase (BLA) Follow-Up Assay, Ratio (AID 2283958; active = hit-call score of the fitted dose curve at least 0.9, where 1 is the maximum)
Method in brief: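 Using charcoal-stripped 2% FBS medium, human TRβ-LBD/GAL4 reporter HEK293T cells received test compounds for 18 h. The endpoint is the cleaved-to-uncleaved substrate ratio (460/530 nm).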

[3] = TOX21_TRB_BLA_Antagonist_Followup_viability: Viability Assessment in the Tox21 Thyroid Hormone Receptor beta Antagonism Beta-lactamase (BLA) Follow-Up Assay (AID 2283961; active = hit-call score of the fitted dose curve at least 0.9, where 1 is the maximum)
Method in brief: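 TRβ-bla HEK293T (human TRβ LBD fused to GAL4 DBD), 3,000 cells/well, 2% charcoal-stripped FBS, phenol red-free medium; 18 h compound exposure, 37C; CellTiter-Glo 30 min RT; luminescence, loss-of-signal readout.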

THRB (gene 7068) [4] = target: THRB (gene 7068) (UniProt P10828); experiment: TOX21_TRB_COA_Antagonist_Followup_ratio: Tox21 Thyroid Hormone Receptor beta Antagonism through Coactivator Recruitment Follow-Up Assay, Ratio (AID 2283967; active = hit-call score of the fitted dose curve at least 0.9, where 1 is the maximum)
Method in brief: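 GST-TRb LBD 5.0 nM + 0.10% BSA, compound added; fluorescein-SRC-2 peptide 200 nM, Tb-anti-GST Ab 2 nM. TR-FRET, ex 340 / em 520:495 ratio. Norm: DMSO 0%, T3 100%.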

[5] = target: Retinoic acid receptor RXR-alpha (Homo sapiens) (UniProt P19793); experiment: TOX21_TR_RXR_BLA_Antagonist_Followup_ratio: Tox21 Thyroid Hormone Receptor beta Retinoid X Receptor alpha (RXRa) Antagonism Beta-lactamase (BLA) Follow-Up Assay, Ratio (AID 2283972; active = hit-call score of the fitted dose curve at least 0.9, where 1 is the maximum)
Method in brief: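 HEK293T RXRa-bla, 2% charcoal-stripped FBS medium, 16 h compound exposure at 37C, qHTS 11 conc x3. CCF4 FRET ratio ch2/ch1 (460:530), DMSO = baseline, loss-of-signal fit.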

[6] = TOX21_TR_RXR_BLA_Antagonist_Followup_viability: Viability Assessment in the Tox21 Thyroid Hormone Receptor beta Retinoid X Receptor alpha (RXRa) Antagonism Beta-lactamase (BLA) Follow-Up Assay (AID 2283979; active = hit-call score of the fitted dose curve at least 0.9, where 1 is the maximum)
Method in brief: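 RXRa-bla HEK293T cells (2,500/well, phenol red-free DMEM, 2% charcoal-stripped FBS) were attached 5 h, then exposed to compounds at 11 concentrations in triplicate for 16 h at 37C. Viability measured by CellTiter-Glo ATP luminescence, bidirectional fitting versus DMSO.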

[7] = CCTE_Harrill_HTTr_Viability_DMEM_6hr: (Pilot) CCTE's 6-hour Cell Viability Assessment for the High-Throughput Transcriptomics (HTTr) Platform, in MCF-7 cells cultured in DMEM + 10% fetal bovine serum, Harrill Lab (AID 2283973)
Method in brief: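 Propidium iodide uptake imaged by high-content analysis after six hours of chemical treatment in an eight-concentration series. Cells: MCF-7 grown in DMEM with 10% fetal bovine serum; DMSO as baseline.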

[8] = CCTE_Harrill_HTTr_Viability_DMEM_12hr: (Pilot) CCTE's 12-hour Cell Viability Assessment for the High-Throughput Transcriptomics (HTTr) Platform, in MCF-7 cells cultured in DMEM + 10% fetal bovine serum, Harrill Lab (AID 2283974)
Method in brief: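 Propidium iodide dye exclusion imaged by high-content microscopy after 12 h chemical exposure (eight concentrations) of MCF-7 cells grown in DMEM plus 10% FBS; values fitted in both directions relative to DMSO.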

[9] = CCTE_Harrill_HTTr_Viability_DMEM_24hr: (Pilot) CCTE's 24-hour Cell Viability Assessment for the High-Throughput Transcriptomics (HTTr) Platform, in MCF-7 cells cultured in DMEM + 10% fetal bovine serum, Harrill Lab (AID 2283975)
Method in brief: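 Pilot study: propidium iodide dye exclusion, imaged by high content microscopy, after 24 h compound exposure (eight concentrations) in MCF-7 cultured in DMEM + 10% fetal bovine serum; DMSO served as negative control and baseline.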

[10] = CCTE_Harrill_HTTr_Viability_PRF_DMEM_6hr: (Pilot) CCTE's 6-hour Cell Viability Assessment for the High-Throughput Transcriptomics (HTTr) Platform, in MCF-7 cells cultured phenol red-free DMEM + 10% charcoal-stripped fetal bovine serum, Harrill Lab (AID 2283976)
Method in brief: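 Membrane integrity by high-content imaging of propidium iodide uptake, six hours after dosing with eight concentrations. Cells: MCF-7 grown in phenol red-free DMEM plus 10% charcoal-stripped serum; DMSO serves as baseline for bidirectional fits.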

[11] = CCTE_Harrill_HTTr_Viability_PRF_DMEM_12hr: (Pilot) CCTE's 12-hour Cell Viability Assessment for the High-Throughput Transcriptomics (HTTr) Platform, in MCF-7 cells cultured in phenol red-free DMEM + 10% charcoal-stripped fetal bovine serum, Harrill Lab (AID 2283977)
Method in brief: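 Membrane integrity was scored via propidium iodide dye exclusion imaging, fitted in both directions relative to DMSO. Compounds ran as eight-point dilutions for 12 hours on MCF-7 grown in phenol red-free DMEM plus 10% charcoal-stripped serum.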

[12] = CCTE_Harrill_HTTr_Viability_PRF_DMEM_24hr: (Pilot) CCTE's 24-hour Cell Viability Assessment for the High-Throughput Transcriptomics (HTTr) Platform, in MCF-7 cells cultured in phenol red-free DMEM + 10% charcoal-stripped fetal bovine serum, Harrill Lab (AID 2283980)
Method in brief: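 Propidium iodide exclusion imaged at 24 h after dosing scores viability; cells were MCF-7 grown in phenol red-free DMEM plus 10% charcoal-stripped serum, tested in eight concentrations, fitted in both directions against DMSO.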

[13] = CCTE_Harrill_HTTr_Apoptosis_DMEM_6hr: (Pilot) CCTE's 6-hour Apoptosis Assessment for the High-Throughput Transcriptomics (HTTr) Platform, in MCF-7 cells cultured in DMEM + 10% fetal bovine serum, Harrill Lab (AID 2283981)
Method in brief: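 MCF-7 cells grown in DMEM + 10% FBS were exposed for 6 hours to an eight-point dilution series. CellEvent Caspase 3/7 Green signal was imaged; activity fitted bidirectionally against DMSO.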

[14] = CCTE_Harrill_HTTr_Apoptosis_DMEM_12hr: (Pilot) CCTE's 12-hour Apoptosis Assessment for the High-Throughput Transcriptomics (HTTr) Platform, in MCF-7 cells cultured in DMEM + 10% fetal bovine serum, Harrill Lab (AID 2283982)
Method in brief: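 Caspase-3/7 activity was measured by high-content imaging (CellEvent Caspase 3/7 Green) after a 12-hour exposure of MCF-7 cells grown in DMEM with 10% FBS. Eight-point concentration series, fitted bidirectionally against vehicle.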

[15] = CCTE_Harrill_HTTr_Apoptosis_DMEM_24hr: (Pilot) CCTE's 24-hour Apoptosis Assessment for the High-Throughput Transcriptomics (HTTr) Platform, in MCF-7 cells cultured in DMEM + 10% fetal bovine serum, Harrill Lab (AID 2283983)
Method in brief: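 Caspase-3/7 activity read by high-content imaging (CellEvent Green reagent) 24 h after dosing. MCF-7 cells grown in DMEM with 10% FBS received an eight-point concentration series; fits were bidirectional versus DMSO.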

[16] = CCTE_Harrill_HTTr_Apoptosis_PRF_DMEM_6hr: (Pilot) CCTE's 6-hour Apoptosis Assessment for the High-Throughput Transcriptomics (HTTr) Platform, in MCF-7 cells cultured phenol red-free DMEM + 10% charcoal-stripped fetal bovine serum, Harrill Lab (AID 2283984)
Method in brief: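 Caspase-3/7 activity (CellEvent Green) read by high-content imaging 6 h after dosing, eight concentrations. Cells: MCF-7, phenol red-free DMEM with 10% charcoal-stripped serum. Curves fit both directions against DMSO.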

PGR (gene 5241) = PGR (gene 5241) (UniProt P06401); experiment: TOX21_PR_LUC_Followup_Antagonist: Tox21 HEK293 Progesterone Receptor (PR) Antagonism Luciferase Follow-Up Assay (AID 2283938; active = hit-call score of the fitted dose curve at least 0.9, where 1 is the maximum;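 note: curve fitted upward as signal gain over DMSO baseline despite antagonist label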)
Method in brief: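 Cells are grown 5 days in charcoal-stripped-FBS assay medium, plated, left 5 h, then dosed with compound and incubated 16 h. ONE-Glo reagent is added and luminescence read after 30 min.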

[17] = TOX21_PR_LUC_Followup_Antagonist_viability: Viability Assessment in the Tox21 HEK293 Progesterone Receptor (PR) Antagonism Luciferase Follow-Up Assay (AID 2283940; active = hit-call score of the fitted dose curve at least 0.9, where 1 is the maximum)
Method in brief: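 Loss of CellTiter-Glo ATP signal indicates cytotoxicity in HEK293-PR-A-luc cells grown in 10% charcoal-stripped FBS medium, seeded 3,000 per well and incubated 16 h with compound at 37C.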

[18] = TOX21_PR_LUC_Followup_Agonist_viability: Viability Assessment in the Tox21 HEK293 Progesterone Receptor (PR) Agonism Luciferase Follow-Up Assay (AID 2283941; active = hit-call score of the fitted dose curve at least 0.9, where 1 is the maximum;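 note: loss of signal means cytotoxicity so actives lower viability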)
Method in brief: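 Seeding: HEK293-PR-A-luc, 3,000 cells/well, 5 h at 37C. Treatment: compound in DMSO, 16 h, 37C. Read: CellTiter-Glo ATP luminescence, signal loss taken as lower viability.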

Measured: AC50

PGR (gene 5241), sequence (P06401 whole entry, looked up): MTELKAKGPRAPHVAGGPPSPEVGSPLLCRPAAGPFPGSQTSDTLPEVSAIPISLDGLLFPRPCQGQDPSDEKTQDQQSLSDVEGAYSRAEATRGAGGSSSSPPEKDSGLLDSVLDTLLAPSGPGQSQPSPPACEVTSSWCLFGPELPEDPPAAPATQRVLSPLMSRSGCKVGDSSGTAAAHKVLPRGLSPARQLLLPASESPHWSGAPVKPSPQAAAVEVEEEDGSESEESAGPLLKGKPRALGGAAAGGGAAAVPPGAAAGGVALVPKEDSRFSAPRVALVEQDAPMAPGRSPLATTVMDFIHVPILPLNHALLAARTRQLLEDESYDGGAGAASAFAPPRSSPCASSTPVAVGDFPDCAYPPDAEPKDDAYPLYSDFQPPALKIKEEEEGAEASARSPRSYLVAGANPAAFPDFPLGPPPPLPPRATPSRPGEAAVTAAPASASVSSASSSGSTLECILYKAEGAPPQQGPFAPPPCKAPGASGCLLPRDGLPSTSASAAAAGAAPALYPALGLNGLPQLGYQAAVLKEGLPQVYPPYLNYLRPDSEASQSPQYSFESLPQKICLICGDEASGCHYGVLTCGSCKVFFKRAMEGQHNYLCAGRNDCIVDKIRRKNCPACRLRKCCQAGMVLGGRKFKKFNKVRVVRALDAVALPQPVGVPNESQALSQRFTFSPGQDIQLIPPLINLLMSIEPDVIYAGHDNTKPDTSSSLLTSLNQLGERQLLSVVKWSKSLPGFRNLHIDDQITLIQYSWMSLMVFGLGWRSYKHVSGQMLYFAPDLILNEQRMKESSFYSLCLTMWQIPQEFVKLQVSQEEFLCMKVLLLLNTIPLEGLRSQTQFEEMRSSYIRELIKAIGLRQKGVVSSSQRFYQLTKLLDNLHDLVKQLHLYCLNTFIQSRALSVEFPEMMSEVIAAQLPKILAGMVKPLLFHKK
THRB (gene 7068), sequence (P10828 whole entry, looked up, the tested form may be a part): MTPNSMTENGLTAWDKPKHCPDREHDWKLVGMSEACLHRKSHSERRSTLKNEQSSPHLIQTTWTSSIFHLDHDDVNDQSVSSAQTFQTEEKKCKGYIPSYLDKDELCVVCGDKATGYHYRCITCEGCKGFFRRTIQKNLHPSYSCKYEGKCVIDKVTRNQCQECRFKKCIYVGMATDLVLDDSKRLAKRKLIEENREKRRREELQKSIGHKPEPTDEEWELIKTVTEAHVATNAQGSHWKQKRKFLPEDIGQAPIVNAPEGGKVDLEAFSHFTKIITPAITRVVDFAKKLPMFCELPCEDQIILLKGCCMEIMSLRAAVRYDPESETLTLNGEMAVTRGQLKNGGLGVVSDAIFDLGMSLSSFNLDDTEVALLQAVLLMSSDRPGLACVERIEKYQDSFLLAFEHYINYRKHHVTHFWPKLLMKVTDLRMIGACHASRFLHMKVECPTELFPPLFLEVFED
THRA (gene 7067), sequence (P10827 whole entry, looked up, the tested form may be a part): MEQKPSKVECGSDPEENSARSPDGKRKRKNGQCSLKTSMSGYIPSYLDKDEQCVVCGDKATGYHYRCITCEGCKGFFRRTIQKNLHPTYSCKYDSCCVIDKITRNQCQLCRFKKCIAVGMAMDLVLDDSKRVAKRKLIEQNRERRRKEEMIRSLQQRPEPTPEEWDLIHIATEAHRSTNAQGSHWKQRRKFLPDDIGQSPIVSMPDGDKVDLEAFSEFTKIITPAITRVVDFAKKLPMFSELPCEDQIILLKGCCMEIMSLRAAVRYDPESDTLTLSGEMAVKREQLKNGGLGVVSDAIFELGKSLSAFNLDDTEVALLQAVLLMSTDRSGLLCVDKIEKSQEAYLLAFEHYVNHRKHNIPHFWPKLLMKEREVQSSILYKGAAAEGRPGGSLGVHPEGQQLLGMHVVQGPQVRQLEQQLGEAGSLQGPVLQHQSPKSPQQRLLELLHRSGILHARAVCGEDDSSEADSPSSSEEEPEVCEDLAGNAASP
Retinoic acid receptor RXR-alpha (Homo sapiens), sequence (P19793 whole entry, looked up): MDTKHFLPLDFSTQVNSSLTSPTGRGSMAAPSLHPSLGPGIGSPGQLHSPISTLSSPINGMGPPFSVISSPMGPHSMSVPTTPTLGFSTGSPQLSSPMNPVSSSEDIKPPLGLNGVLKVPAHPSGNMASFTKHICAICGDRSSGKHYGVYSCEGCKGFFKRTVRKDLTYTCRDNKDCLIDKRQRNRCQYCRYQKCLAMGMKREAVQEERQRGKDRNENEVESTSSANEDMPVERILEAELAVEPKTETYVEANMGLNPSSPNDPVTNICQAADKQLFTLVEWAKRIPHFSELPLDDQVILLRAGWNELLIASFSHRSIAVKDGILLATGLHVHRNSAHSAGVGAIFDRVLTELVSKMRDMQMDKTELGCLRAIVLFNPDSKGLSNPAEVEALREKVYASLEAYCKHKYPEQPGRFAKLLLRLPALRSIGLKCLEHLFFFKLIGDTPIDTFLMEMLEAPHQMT

CC1(c2ccc(Oc3ccccc3)cc2)OC(=O)N(Nc2ccccc2)C1=O (stereo not given)
active: [1] 25.7 µM | [3] 22 µM | [5] 28.9 µM | [6] 38.5 µM
inactive: THRA (gene 7067) | THRB (gene 7068) [2] | THRB (gene 7068) [4]

O=C(O)C(F)(F)C(F)(F)C(F)(F)C(F)(F)C(F)(F)C(F)(F)C(F)(F)F
inactive: [7] | [8] | [9] | [10] | [11] | [12] | [13] | [14] | [15] | [16]

COP(=S)(OC)Oc1ccc([N+](=O)[O-])cc1
inactive: [17] | [18]
active: PGR (gene 5241) 33.5 µM

CCCN(CCOc1c(Cl)cc(Cl)cc1Cl)C(=O)n1ccnc1
inactive: [17] | [18] | [7] | [8] | [9] | [10] | [11] | [13] | [14] | [15] | [16]
active: PGR (gene 5241) 57.9 µM | [12] 9.92 µM

ClC1C(Cl)C(Cl)C(Cl)C(Cl)C1Cl (stereo not given)
inactive: PGR (gene 5241) | [18]

O=S(=O)(O)C(F)(F)C(F)(F)C(F)(F)C(F)(F)C(F)(F)C(F)(F)C(F)(F)C(F)(F)F
inactive: [7] | [8] | [9] | [10] | [11] | [12] | [13] | [14] | [15] | [16]
